A short description of assay [1]: HepG2 liver cancer cell viability effects, profiling panel, resazurin fluorescence, 24 h, PK04 Diversity Set (AID 1172). Also: test concentration not given here. The conditions noted are these: higher = more signal. In general terms: Resazurin is reduced to fluorescent resorufin, in cell work by metabolically active cells.
The nature of assay [2]: basal S. cerevisiae growth modulation, no modifier, primary screen, OD600, strain BY4716, 24 h, basal condition (AID 1173). The conditions noted are these: OD600, 24 h, higher = more signal, called active from +8 up or from −8 down.
Assay [3] can be described thus: MM1S myeloma cell viability, profiling panel, resazurin fluorescence, basal, 24 h, PK04 Diversity Set (AID 1174).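 Also: MM1S multiple myeloma cell line; test concentration not given here.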 The conditions noted are these: higher = more signal, called active from +8 up or from −8 down.
For assay [4], the target named is Dihydroorotate dehydrogenase (quinone), mitochondrial (Plasmodium falciparum (isolate 3D7)) (UniProt Q08210). The experiment in a line: PfDHODH enzyme inhibitors, primary screen, biochemical, C-terminal His tag, absorbance 600 nm (AID 1175).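 Also: recombinant parasite enzyme with a five histidine tag at its C terminus; test concentration not given here.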 Particulars: DCIP absorbance 600 nm, higher = more signal, called active from +8 up or from −8 down.
Chain of Dihydroorotate dehydrogenase (quinone), mitochondrial (Plasmodium falciparum (isolate 3D7)) (Q08210 whole entry, looked up): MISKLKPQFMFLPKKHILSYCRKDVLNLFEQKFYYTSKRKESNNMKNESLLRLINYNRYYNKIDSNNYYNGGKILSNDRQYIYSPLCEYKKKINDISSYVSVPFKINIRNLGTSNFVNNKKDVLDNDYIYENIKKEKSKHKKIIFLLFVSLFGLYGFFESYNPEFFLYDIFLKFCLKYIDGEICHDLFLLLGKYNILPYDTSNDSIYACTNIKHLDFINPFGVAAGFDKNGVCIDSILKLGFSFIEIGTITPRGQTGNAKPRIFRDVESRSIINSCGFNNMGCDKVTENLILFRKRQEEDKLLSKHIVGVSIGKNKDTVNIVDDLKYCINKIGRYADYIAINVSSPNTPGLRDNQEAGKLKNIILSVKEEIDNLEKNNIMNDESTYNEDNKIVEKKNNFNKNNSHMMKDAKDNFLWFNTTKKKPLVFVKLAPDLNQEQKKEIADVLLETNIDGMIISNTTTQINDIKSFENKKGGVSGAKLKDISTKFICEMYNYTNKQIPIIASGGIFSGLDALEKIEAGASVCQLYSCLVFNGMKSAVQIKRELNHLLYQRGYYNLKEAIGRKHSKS
Assay [5] is described as follows: P. aeruginosa biofilm formation inhibitors, primary screen, strain PAO1, LB-PBS medium, absorbance 600 nm (AID 1176). Also: test concentration not given here. Particulars: P. aeruginosa PAO1 growth/biofilm, A600, 12 h; higher = more signal.
A short description of assay [6]: S. cerevisiae RM11-1a growth modifiers, primary screen, strain RM11-1a, OD600, basal, 24 h (AID 1177).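 Also: cultures grown under basal conditions with no added stressor; test concentration not given here.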 The conditions noted are these: OD600, 24 h, higher = more signal, called active from +8 up or from −8 down.
A short description of assay [7]: E. coli acrAB mutant growth effects, primary screen, E. coli filamentation inducers, strain DRC39, OD650, 24 h (AID 1178).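 Also: growth measured as culture turbidity by optical density at 650 nm; test concentration not given here.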 The conditions noted are these: higher = more signal, called active from +8 up or from −8 down.
Assay [8] in a line: E. coli acrAB mutant growth effects, primary screen, E. coli filamentation inducers, strain DRC39, OD650, 48 h (AID 1179).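 Also: screen aims at cell division blockers that make cells filament.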 The conditions noted are these: E. coli DRC39 delta-acrAB growth, higher = more signal, called active from +8 up or from −8 down.
The nature of assay [9]: RPMI8226 myeloma cell viability, profiling panel, resazurin fluorescence, basal, 24 h, PK04 Diversity Set (AID 1180).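 Also: RPMI8826 multiple myeloma cell line at 5000 cells per well; test concentration not given here.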 The conditions noted are these: higher = more signal.
The target of assay [10] is E3 ubiquitin-protein ligase XIAP (Homo sapiens) (UniProt P98170). The assay is described as follows: XIAP binders, primary screen, biophysical, small-molecule microarray, fluorescence 635 nm (AID 1181).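 Also: score merges 667 nm emission and signal to noise over triplicate slides.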 Particulars: small-molecule microarray binding, higher = more signal.
Chain of E3 ubiquitin-protein ligase XIAP (Homo sapiens) (P98170 whole entry, looked up): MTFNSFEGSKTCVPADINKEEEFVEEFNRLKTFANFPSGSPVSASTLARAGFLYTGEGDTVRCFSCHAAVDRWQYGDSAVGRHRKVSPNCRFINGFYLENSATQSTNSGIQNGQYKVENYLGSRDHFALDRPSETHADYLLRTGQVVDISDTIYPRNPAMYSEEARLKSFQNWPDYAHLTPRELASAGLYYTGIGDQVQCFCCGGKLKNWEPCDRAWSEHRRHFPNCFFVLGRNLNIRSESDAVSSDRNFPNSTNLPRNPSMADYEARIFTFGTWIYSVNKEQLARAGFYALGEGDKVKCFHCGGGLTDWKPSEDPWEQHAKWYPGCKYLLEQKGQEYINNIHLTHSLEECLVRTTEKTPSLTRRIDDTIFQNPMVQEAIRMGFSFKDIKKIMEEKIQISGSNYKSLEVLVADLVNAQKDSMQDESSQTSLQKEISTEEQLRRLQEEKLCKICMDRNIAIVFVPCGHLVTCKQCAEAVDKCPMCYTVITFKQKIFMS

Activity calls are given as the source filed them. Unless noted, no rule for the calls is given here.

The results in this text go back to PubChem BioAssay.

`CCN(CC)c1ccc(N2CC=CC34O[C@@H]5C=CCOC(=O)[C@@H]5[C@H]3C(=O)N(CCCCCCO)[C@@H]4C2=O)cc1` (stereo not given in full): the z-score in assay [1] is 1.35; in assay [2] it was -0.532 (inactive); in assay [3], 1.27 (inactive); in assay [5], -0.152 (inactive); in [6], -0.5 (inactive); in assay [7], 0.918 (inactive). Besides, the z-score in assay [8] is 0.701 (inactive); in [9], 1.45. Further, the composite z-score in assay [4] is 0.466 (inactive); in assay [10] it was 0.212.
As for `C#CCOc1ccc(C[C@@H](C(=O)OC)N(CC#C)[C@@H](/C=C/C2CC2)[C@H](O)Cc2ccccc2)cc1`, the z-score is 0.288 in assay [1]; 1.03 (inactive) in assay [2]; 0.232 (inactive) in assay [3]; -0.271 (inactive) in assay [5]; 1.45 (inactive) in assay [6]; -0.741 (inactive) in [7]. Besides, the results for the z-score in assay [8] and in assay [9] were -0.528 (inactive) and 0.318, respectively. Besides, the values for the composite z-score in assay [4] and in assay [10] were 0.567 (inactive) and 0.157, respectively.
As for `CC[C@@H]1C=C(C(=O)O)[C@H](c2cccc3ccccc23)N1S(=O)(=O)c1ccc(C)cc1`, the z-score in assay [1] is -0.359; in [2] it was 0.518 (inactive); in [3], -0.653 (inactive); in assay [5] it was 0.546 (inactive); in assay [6], -0.43 (inactive); in [7], -0.624 (inactive). In addition, the values for the z-score in [8] and in assay [9] were 0.225 (inactive) and -1, respectively. Also, the composite z-score in assay [4] was 0.859 (inactive); in [10] it was -0.359.
On to `CCCCC(O)C1C=CC2C(=O)N(C)C(=O)C2N1N1CCCCC1` (stereo not given), for which the z-score in assay [1] is -1.12; in [2], 1.96 (inactive); in assay [3], -1.5 (inactive); in [5], 0.971 (inactive); in assay [6] it was 1.64 (inactive); in assay [7], -0.83 (inactive). Besides, the z-score in assay [8] is -0.412 (inactive); in assay [9], -1.9. Also, the composite z-score is 1.23 (inactive) in [4] and 0.547 in [10].
In the case of `Cc1ccc(S[C@]2(C(=O)NCC(C)C)CC(=O)N(Cc3cc(C(F)(F)F)cc(C(F)(F)F)c3)[C@@H]2c2ccc(CO)cc2)cc1`, the z-score is -0.0834 in assay [1]; -0.58 (inactive) in assay [2]; -0.656 (inactive) in assay [3]; 0.559 (inactive) in assay [5]; -0.622 (inactive) in assay [6]; -0.995 (inactive) in assay [7]. The z-score in assay [8] is -0.882 (inactive); in [9], -0.321. The composite z-score was -0.099 (inactive) in assay [4] and -0.142 in assay [10].
As to `CC#CC(=O)Oc1ccc(Br)cc1C=CC(=O)OCC`, the z-score is -0.0419 in [1]; -14.7 (active) in assay [2]; -2.38 (inactive) in [3]; 0.312 (inactive) in assay [5]; -10.6 (active) in assay [6]; -0.0142 (inactive) in assay [7]. Moreover, the z-score was -1.01 (inactive) in assay [8] and -3 in [9]. Moreover, the composite z-score in assay [4] was -0.632 (inactive); in assay [10], 1.25.
For `C=CC[C@]1(C(=O)NCc2ccccc2)N=C(c2ccc(OCCCO)cc2)O[C@H]1c1ccccc1CN=[N+]=[N-]`, the z-score was 0.238 in [1]; -0.0802 (inactive) in assay [2]; -0.871 (inactive) in assay [3]; 1.06 (inactive) in assay [5]; 0.149 (inactive) in [6]; -0.0443 (inactive) in assay [7]. The results for the z-score in assay [8] and in [9] were -1.25 (inactive) and -0.328, respectively. For the same compound, the composite z-score in assay [4] is 0.548 (inactive); in [10], -0.0322.
Regarding `CCOC(=O)C[C@H]1[C@H](OC(=O)c2ccc(-c3ccccc3)cc2)[C@@H](NC(=O)c2ccccc2)c2cc(OCCCO)ccc2N1C(=O)c1ccc2ccccc2n1`, the z-score is -0.471 in assay [1]; 0.171 (inactive) in assay [2]; -0.397 (inactive) in assay [3]; -0.17 (inactive) in [5]; -0.888 (inactive) in [6]; 0.27 (inactive) in assay [7]. The z-score in [8] is 0.256 (inactive); in assay [9] it was -0.258. Also, the figures for the composite z-score in assay [4] and in [10] were -0.12 (inactive) and 0.132, respectively.
For the compound `Cc1ccc(C2C3C(=O)CC4C(=O)N(c5ccccc5)C(=O)C4C3CN2S(=O)(=O)c2ccc(C)cc2)cc1` (stereo not given), the z-score in assay [1] was -0.419; in assay [2], 1.05 (inactive); in [3], -0.936 (inactive); in assay [5], 0.201 (inactive); in assay [6], 1.24 (inactive); in assay [7], -0.478 (inactive). For the same compound, the z-score in assay [8] is 0.384 (inactive); in assay [9], -0.82. Also, the composite z-score in assay [4] is -0.274 (inactive); in assay [10], -0.173.
For the compound `C=CCC(OC(C)=O)[C@@H]1[C@@H](N(Cc2ccc(-c3ccccc3)cc2)C(=O)Cc2ccc(F)cc2)c2cc(OCCCO)ccc2N1C(=O)c1ccc2ccccc2c1` (stereo not given in full), the z-score in [1] was -0.228; in assay [2], -0.458 (inactive); in assay [3], 0.376 (inactive); in assay [5], 0.0885 (inactive); in [6] it was -0.198 (inactive); in [7], -0.794 (inactive). Besides, the z-score in assay [8] was -0.397 (inactive); in assay [9], -0.112. The composite z-score in [4] was 0.683 (inactive); in assay [10] it was -0.146.
Take `CCCCN1CC=CC23O[C@@H]4C=CCOC(=O)[C@@H]4[C@H]2C(=O)N(CCCCCCO)[C@@H]3C1=O` (stereo not given in full): the z-score in assay [1] was -0.556; in assay [2] it was 0.0518 (inactive); in assay [3], 0.0626 (inactive); in assay [5], -0.112 (inactive); in assay [6] it was -0.55 (inactive); in [7], 0.272 (inactive). Besides, the values for the z-score in [8] and in assay [9] were 0.25 (inactive) and -0.386, respectively. The composite z-score in assay [4] is -0.838 (inactive); in [10], 0.245.
For `O=C1[C@H]2C=C(Br)[C@H](C[C@@H]2OCCCCCCO)[C@@]12CO2`, the z-score was -0.629 in assay [1]; -1.3 (inactive) in [2]; -1.43 (inactive) in [3]; 0.756 (inactive) in assay [5]; 0.414 (inactive) in [6]; -0.748 (inactive) in assay [7]. The z-score was -0.602 (inactive) in assay [8] and -0.899 in assay [9]. Further, the composite z-score in assay [4] was 0.571 (inactive); in [10] it was -0.395.
